The supplement of paper PMC8728848
This excerpt belongs to a sample that is enriched for the strongest signals.

How the values were obtained:
Experiment in all cases: glycan array binding signal (z-score within array); higher = stronger binding
Conditions in all cases: glycan notation: IUPAC condensed, linker removed
[1] = molecular target: Fuc(a1-2)Gal(b1-3)GalNAc(a1-3)[Fuc(a1-2)]Gal(b1-4)Glc
Procedure, shortened: (§1)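 Arrays were curated from the Consortium for Functional Glycomics database, 3228 in total, and kept only where the protein sequence was available. Binding is expressed as a within-array Z-score. This score was averaged across arrays of the same protein sequence at different concentrations or buffers and across linkers, and negative values can be read as non-binding.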

[2] = molecular target: Fuc(a1-2)Gal(b1-4)[Fuc(a1-3)]GlcNAc
Procedure, shortened: as §1

[3] = molecular target: Fuc(a1-2)[Gal(a1-3)]Gal(b1-3)GalNAc
Procedure, shortened: as §1

[4] = molecular target: Fuc(a1-2)[Gal(a1-3)]Gal(b1-3)GlcNAc(b1-2)Man(a1-3)[Fuc(a1-2)[Gal(a1-3)]Gal(b1-3)GlcNAc(b1-2)Man(a1-6)]Man(b1-4)GlcNAc(b1-4)GlcNAc
Procedure, shortened: as §1

[5] = molecular target: Fuc(a1-2)[Gal(a1-3)]Gal(b1-3)GlcNAc(b1-2)Man(a1-3)[Fuc(a1-2)[Gal(a1-3)]Gal(b1-3)GlcNAc(b1-2)Man(a1-6)]Man(b1-4)GlcNAc(b1-4)[Fuc(a1-6)]GlcNAc
Procedure, shortened: as §1

[6] = molecular target: Fuc(a1-2)[Gal(a1-3)]Gal(b1-4)GlcNAc(b1-2)Man(a1-3)[Fuc(a1-2)[Gal(a1-3)]Gal(b1-4)GlcNAc(b1-2)Man(a1-6)]Man(b1-4)GlcNAc(b1-4)GlcNAc
Procedure, shortened: as §1

[7] = molecular target: Fuc(a1-2)[GalNAc(b1-3)]Gal
Procedure, shortened: as §1

[8] = molecular target: Fuc(a1-3)[Gal(b1-4)]GlcNAc(b1-3)GalNAc
Procedure, shortened: as §1

[9] = molecular target: Fuc(a1-3)[Gal(b1-4)]GlcNAc(b1-6)[Gal(b1-3)GlcNAc(b1-3)]Gal(b1-4)Glc
Procedure, shortened: as §1

Gal(a1-2)Gal = molecular target: Gal(a1-2)Gal
Procedure, shortened: as §1

[10] = molecular target: Gal(a1-3)Fuc(a1-2)Gal(b1-4)GlcNAc(b1-3)[Gal(a1-3)Fuc(a1-2)Gal(b1-4)GlcNAc(b1-6)]GalNAc
Procedure, shortened: as §1

[11] = molecular target: Gal(a1-3)Gal(b1-3)GlcNAc(b1-2)Man
Procedure, shortened: as §1

Gal(a1-3)Gal(b1-4)GlcNAc = molecular target: Gal(a1-3)Gal(b1-4)GlcNAc
Procedure, shortened: as §1

[12] = molecular target: Gal(a1-3)Gal(b1-4)GlcNAc(b1-2)Man(a1-3)[Gal(a1-3)Gal(b1-4)GlcNAc(b1-2)Man(a1-6)]Man(b1-4)GlcNAc(b1-4)GlcNAc
Procedure, shortened: as §1

[13] = molecular target: Gal(a1-3)Gal(b1-4)[Fuc(a1-3)]GlcNAc
Procedure, shortened: as §1

[14] = molecular target: Gal(a1-3)[Gal(a1-4)]Gal(b1-4)GlcNAc
Procedure, shortened: as §1

[15] = molecular target: Gal(a1-4)Gal(b1-3)GlcNAc(b1-2)Man(a1-3)[Gal(a1-4)Gal(b1-3)GlcNAc(b1-2)Man(a1-6)]Man(b1-4)GlcNAc(b1-4)GlcNAc
Procedure, shortened: as §1

[16] = molecular target: Gal(a1-4)Gal(b1-4)GlcNAc(b1-2)Man(a1-3)[Gal(a1-4)Gal(b1-4)GlcNAc(b1-2)Man(a1-6)]Man(b1-4)GlcNAc(b1-4)GlcNAc
Procedure, shortened: as §1

Gal(a1-4)GlcNAc = molecular target: Gal(a1-4)GlcNAc
Procedure, shortened: as §1

[17] = molecular target: Gal(b1-3)GalNAc(a1-3)[Fuc(a1-2)]Gal(b1-4)GlcNAc
Procedure, shortened: as §1

[18] = molecular target: Gal(b1-3)GlcNAc(a1-6)Gal(b1-4)GlcNAc
Procedure, shortened: as §1

Gal(b1-3)GlcNAc(b1-2)Man = molecular target: Gal(b1-3)GlcNAc(b1-2)Man
Procedure, shortened: as §1

[19] = molecular target: Gal(b1-3)GlcNAc(b1-2)[Gal(b1-3)GlcNAc(b1-6)]Man(a1-6)[Gal(b1-3)GlcNAc(b1-2)Man(a1-3)]Man(b1-4)GlcNAc(b1-4)GlcNAc
Procedure, shortened: as §1

[20] = molecular target: Gal(b1-3)GlcNAc(b1-3)Gal(b1-4)GlcNAc
Procedure, shortened: as §1

[21] = molecular target: Gal(b1-3)GlcNAc(b1-3)Gal(b1-4)GlcNAc(b1-6)[Gal(b1-3)GlcNAc(b1-3)]Gal(b1-4)Glc
Procedure, shortened: as §1

[22] = molecular target: Gal(b1-3)GlcNAc(b1-3)Gal(b1-4)[Fuc(a1-3)]GlcNAc
Procedure, shortened: as §1

[23] = molecular target: Gal(b1-4)GlcNAc(b1-2)Man(a1-3)[Gal(b1-4)GlcNAc(b1-2)Man(a1-6)][Gal(b1-4)GlcNAc(b1-4)]Man(b1-4)GlcNAc(b1-4)[Fuc(a1-6)]GlcNAc
Procedure, shortened: as §1

[24] = molecular target: Gal(b1-4)GlcNAc(b1-2)Man(a1-3)[GlcNAc(b1-4)][Gal(b1-4)GlcNAc(b1-2)Man(a1-6)]Man(b1-4)GlcNAc(b1-4)GlcNAc
Procedure, shortened: as §1

[25] = molecular target: Gal(b1-4)GlcNAc(b1-2)Man(a1-6)Man(b1-4)GlcNAc(b1-4)GlcNAc
Procedure, shortened: as §1

[26] = molecular target: Gal(b1-4)GlcNAc(b1-3)Gal(b1-4)GlcNAc(b1-3)Gal(b1-4)GlcNAc(b1-3)Gal(b1-4)GlcNAc(b1-3)Gal(b1-4)GlcNAc(b1-3)Gal(b1-4)GlcNAc(b1-2)Man(a1-3)[Gal(b1-4)GlcNAc(b1-3)Gal(b1-4)GlcNAc(b1-3)Gal(b1-4)GlcNAc(b1-3)Gal(b1-4)GlcNAc(b1-3)Gal(b1-4)GlcNAc(b1-3)Gal(b1-4)GlcNAc(b1-2)Man(a1-6)]Man(b1-4)GlcNAc(b1-4)GlcNAc
Procedure, shortened: as §1

Gal3S(b1-4)Glc = molecular target: Gal3S(b1-4)Glc
Procedure, shortened: as §1

Gal3S(b1-4)GlcNAc = molecular target: Gal3S(b1-4)GlcNAc
Procedure, shortened: as §1

[27] = molecular target: GalNAc(a1-3)GalNAc(b1-3)Gal(a1-4)Gal(b1-4)Glc
Procedure, shortened: as §1

GalNAc3S(b1-4)GlcNAc = molecular target: GalNAc3S(b1-4)GlcNAc
Procedure, shortened: as §1

[28] = molecular target: GlcNAc(a1-4)Gal(b1-4)GlcNAc
Procedure, shortened: as §1

[29] = molecular target: GlcNAc(b1-2)[GlcNAc(b1-4)]Man(a1-3)[GlcNAc(b1-4)][GlcNAc(b1-2)[GlcNAc(b1-6)]Man(a1-6)]Man(b1-4)GlcNAc(b1-4)GlcNAc
Procedure, shortened: as §1

[30] = molecular target: GlcNAc(b1-2)[GlcNAc(b1-4)]Man(a1-3)[GlcNAc(b1-4)][GlcNAc(b1-2)[GlcNAc(b1-6)]Man(a1-6)]Man(b1-4)GlcNAc(b1-4)[Fuc(a1-6)]GlcNAc
Procedure, shortened: as §1

[31] = molecular target: GlcNAc(b1-3)Gal(b1-4)GlcNAc
Procedure, shortened: as §1

[32] = molecular target: GlcNAc(b1-3)Gal(b1-4)GlcNAc(b1-3)Gal(b1-4)GlcNAc(b1-2)Man(a1-3)[GlcNAc(b1-3)Gal(b1-4)GlcNAc(b1-3)Gal(b1-4)GlcNAc(b1-2)Man(a1-6)]Man(b1-4)GlcNAc(b1-4)GlcNAc
Procedure, shortened: as §1

[33] = molecular target: GlcNAc(b1-3)Gal(b1-4)GlcNAc(b1-3)GalNAc
Procedure, shortened: as §1

[34] = molecular target: GlcNAc(b1-3)[GlcNAc(b1-4)][GlcNAc(b1-6)]GlcNAc
Procedure, shortened: as §1

[35] = molecular target: GlcNAc(b1-3)[GlcNAc(b1-6)]GalNAc
Procedure, shortened: as §1

[36] = molecular target: Neu5Ac(a2-3)Gal(b1-3)GlcNAc(b1-2)Man(a1-3)[GlcNAc(b1-4)][Neu5Ac(a2-3)Gal(b1-3)GlcNAc(b1-2)Man(a1-6)]Man(b1-4)GlcNAc(b1-4)GlcNAc
Procedure, shortened: as §1

[37] = molecular target: Neu5Ac(a2-3)Gal(b1-4)GlcNAc(b1-2)Man
Procedure, shortened: as §1

[38] = molecular target: Neu5Ac(a2-3)Gal(b1-4)GlcNAc(b1-2)Man(a1-3)[Neu5Ac(a2-3)Gal(b1-4)GlcNAc(b1-2)Man(a1-6)]Man(b1-4)GlcNAc(b1-4)[Fuc(a1-6)]GlcNAc
Procedure, shortened: as §1

[39] = molecular target: Neu5Ac(a2-3)Gal(b1-4)GlcNAc(b1-3)Gal(b1-4)GlcNAc(b1-2)Man(a1-3)[Neu5Ac(a2-3)Gal(b1-4)GlcNAc(b1-3)Gal(b1-4)GlcNAc(b1-2)Man(a1-6)]Man(b1-4)GlcNAc(b1-4)GlcNAc
Procedure, shortened: as §1

[40] = molecular target: Neu5Ac(a2-3)Gal(b1-4)GlcNAc(b1-6)[Gal(b1-3)]GalNAc
Procedure, shortened: as §1

[41] = molecular target: Neu5Ac(a2-3)Gal(b1-4)GlcNAc(b1-6)[Neu5Ac(a2-3)Gal(b1-3)]GalNAc
Procedure, shortened: as §1

[42] = molecular target: Neu5Ac(a2-3)Gal(b1-4)[Fuc(a1-3)]GlcNAc(b1-2)Man
Procedure, shortened: as §1

[43] = molecular target: Neu5Ac(a2-3)GalNAc(b1-4)GlcNAc
Procedure, shortened: as §1

[44] = molecular target: Neu5Ac(a2-6)GlcNAc(b1-4)GlcNAc(b1-4)GlcNAc
Procedure, shortened: as §1

[45] = molecular target: Neu5Ac(a2-8)Neu5Ac(a2-8)Neu5Ac
Procedure, shortened: as §1

[46] = molecular target: Neu5Ac9Ac(a2-3)Gal(b1-4)GlcNAc
Procedure, shortened: as §1

B1: GSL-I-B4 (Griffonia simplicifolia) (protein)
chain: NFWSDVEDSIIFQGDANTTAGTLQLCKTNQYGTPLQWSAGRALYSDPVQLWDNKTESVASFYTEFTFFLKITGNGPADGLAFFLAPPDSDVKDAGEYLGLFNKSTATQPSKNQVVAVEFDTWTNPNFPEPSYRHIGINVNSIVSVATKRWEDSDIFSGKIATARISYDGSAEILTVVLSYPDGSDYILSHSVDMRQNLPESVRVGISASTGNNQFLTVYILSWRFSSNLQSTSVKAAMEPEITRTVV
[1]
  glycan array binding signal (z-score): -0.132
[2]
  glycan array binding signal (z-score): -0.131
[3]
  glycan array binding signal (z-score): 0.853
[4]
  glycan array binding signal (z-score): 1.74
[5]
  glycan array binding signal (z-score): 0.077
[6]
  glycan array binding signal (z-score): 3.69
[7]
  glycan array binding signal (z-score): -0.12
[8]
  glycan array binding signal (z-score): -0.197
[9]
  glycan array binding signal (z-score): -0.155
Gal(a1-2)Gal
  glycan array binding signal (z-score): 5.94
[10]
  glycan array binding signal (z-score): 1.98
[11]
  glycan array binding signal (z-score): 1.88
Gal(a1-3)Gal(b1-4)GlcNAc
  glycan array binding signal (z-score): 2
[12]
  glycan array binding signal (z-score): 7.78
[13]
  glycan array binding signal (z-score): 6.03
[14]
  glycan array binding signal (z-score): 1.71
[15]
  glycan array binding signal (z-score): 5.37
[16]
  glycan array binding signal (z-score): 1.52
Gal(a1-4)GlcNAc
  glycan array binding signal (z-score): 13.8
[17]
  glycan array binding signal (z-score): -0.212
[18]
  glycan array binding signal (z-score): -0.155
Gal(b1-3)GlcNAc(b1-2)Man
  glycan array binding signal (z-score): -0.171
[19]
  glycan array binding signal (z-score): -0.138
[20]
  glycan array binding signal (z-score): -0.228
[21]
  glycan array binding signal (z-score): -0.187
[22]
  glycan array binding signal (z-score): -0.177
[23]
  glycan array binding signal (z-score): -0.172
[24]
  glycan array binding signal (z-score): -0.15
[25]
  glycan array binding signal (z-score): -0.205
[26]
  glycan array binding signal (z-score): -0.133
Gal3S(b1-4)Glc
  glycan array binding signal (z-score): -0.151
Gal3S(b1-4)GlcNAc
  glycan array binding signal (z-score): -0.174
[27]
  glycan array binding signal (z-score): -0.156
GalNAc3S(b1-4)GlcNAc
  glycan array binding signal (z-score): -0.159
[28]
  glycan array binding signal (z-score): -0.12
[29]
  glycan array binding signal (z-score): -0.089
[30]
  glycan array binding signal (z-score): -0.062
[31]
  glycan array binding signal (z-score): -0.186
[32]
  glycan array binding signal (z-score): 0.066
[33]
  glycan array binding signal (z-score): -0.208
[34]
  glycan array binding signal (z-score): -0.144
[35]
  glycan array binding signal (z-score): -0.161
[36]
  glycan array binding signal (z-score): -0.151
[37]
  glycan array binding signal (z-score): -0.197
[38]
  glycan array binding signal (z-score): -0.214
[39]
  glycan array binding signal (z-score): 0.149
[40]
  glycan array binding signal (z-score): -0.23
[41]
  glycan array binding signal (z-score): -0.212
[42]
  glycan array binding signal (z-score): -0.187
[43]
  glycan array binding signal (z-score): -0.157
[44]
  glycan array binding signal (z-score): -0.169
[45]
  glycan array binding signal (z-score): -0.144
[46]
  glycan array binding signal (z-score): -0.134
